From PubChem
IMPase Li inh – cell-permeable IMPase inhibitors with lithium potentiation | CHO-M1 cells, IP1 TR-FRET (IP-One), carbachol + lithium | Potency, µM (series often up to 59.4 µM), for the others: top-dose activity, negative = IMPase inhibition, actives largely listed as inhibitors | 210,000 compounds, 0.35% hits; active = well fitted curve in the direction sought with a large enough effect; inconclusive = small, poorly fitted or top-dose-only effect, or another doubt; inactive = no such curve, though single readings can be large; an effect the other way counts as inactive or inconclusive;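 also: IP1 builds up when IMPase is blocked and the TR-FRET signal falls; plate controls were basal vehicle for no effect and high inhibitor control for full effect; nearly all actives have a fitted effect of over 50% in size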
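Concentration–response in CHO-M1 cells, lithium-potentiated; 30 min at 37C. IP1 detected by competitive TR-FRET after 10 min lysis at RT. Hill-fitted AC50.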
HPGD inh – inhibitors of human 15-hydroxyprostaglandin dehydrogenase (HPGD) | P15428 | purified HPGD, NADH fluorescence kinetic, PGE2 substrate | Potency, µM, inactives show at the highest dose activity change, negative = inhibition, hits mostly inhibitors | 150,000 compounds, 4.3% hits | AID 894
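20 nM HPGD preincubated 15 min at room temperature with compound in 50 mM Tris-HCl pH 8, 0.01% Tween 20. Started with 1 mM NAD+ and 30 uM prostaglandin E2; NADH fluorescence (360/450 nm) read 5 times over 30-s intervals, last minus first.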
ALDH1A1 inh – inhibitors of human aldehyde dehydrogenase 1A1; P00352; Purified ALDH1A1, NADH fluorescence, propionaldehyde substrate; Potency, µM (top dose mostly 75.3 µM), without a hit: top-dose activity, negative = inhibition, usual class: inhibitors; 220,000 compounds, 7.3% hits;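 also: plate controls were no enzyme wells and a reference inhibitor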
Target sequence (P00352 whole entry, looked up): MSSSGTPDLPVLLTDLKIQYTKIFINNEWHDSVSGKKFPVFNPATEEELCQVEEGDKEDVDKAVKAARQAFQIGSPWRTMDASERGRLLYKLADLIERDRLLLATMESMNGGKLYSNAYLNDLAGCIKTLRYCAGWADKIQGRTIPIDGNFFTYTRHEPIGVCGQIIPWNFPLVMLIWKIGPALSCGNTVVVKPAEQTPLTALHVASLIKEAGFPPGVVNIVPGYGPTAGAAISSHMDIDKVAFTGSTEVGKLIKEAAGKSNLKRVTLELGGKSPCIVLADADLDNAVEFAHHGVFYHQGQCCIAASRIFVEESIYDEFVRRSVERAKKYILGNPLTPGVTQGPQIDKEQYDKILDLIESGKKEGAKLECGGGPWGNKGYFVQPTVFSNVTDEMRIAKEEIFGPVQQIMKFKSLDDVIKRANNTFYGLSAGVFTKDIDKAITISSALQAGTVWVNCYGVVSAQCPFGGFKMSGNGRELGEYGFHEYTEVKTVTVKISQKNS
KinaseGlo FLuc – counter-screen: inhibitors of Kinase-Glo firefly luciferase; Q27757; Kinase-Glo luciferase, ATP luminescence, 8 min; Potency, µM (highest dose often 38.3 µM), inactives show top-dose activity change, negative = inhibition, usual class: inhibitors; 200,000 compounds, 0.28% hits; AID 1379; active = well fitted curve in the direction sought with a large enough effect; inconclusive = small, poorly fitted or top-dose-only effect, or another doubt; inactive = no such curve, though single readings can be large; an effect the other way counts as inactive or inconclusive; also: nearly all actives have a fitted effect of over 60% in size
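Inhibition of Kinase-Glo luciferase light generation was assessed at 10 uM ATP in pH 7.2 imidazole buffer, with luminescence measured after eight minutes at ambient temperature.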
LMNA splice mod – LMNA splicing modulation | Potency, µM (highest dose often 46.1 µM), for the others: top-dose ratio change, negative = inhibition, usual class: inhibitors | HeLa LMNA splicing GFP/RFP minigene ratio, 48 h | 200,000 compounds, 0.01% hits; active = well fitted inhibition curve with a large enough effect in the signal ratio, with a control signal flat, not every such curve was filed as active; inconclusive = small, poorly fitted or top-dose-only effect, or effect the other way, or a change in a side signal; the % refers to the signal ratio
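S3 HeLa cells stably expressing lamin A-EGFP splicing minigene plus DsRed2, 600 cells/well, 48 h compound exposure at 37C. Laser-scanning cytometry; analysed as GFP (500-530 nm)/RFP (575-640 nm) total intensity ratio; 0.5% DMSO vehicle.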
The depositor's hits bear a star; [ ] = another dose, or the depositor's remark. A selection: hits, their analogues and other compounds. The true share with any hit is near 9%. Unless noted, calls follow the shape of the dose curve; as a rule, active = well fitted inhibition curve with a large enough effect (not every such curve was filed as active); inconclusive = small, poorly fitted or top-dose-only effect, or another doubt; inactive = no such curve, though single readings can be large or run the other way. Unless noted, % is scaled to controls: 0 for no effect and ±100 for the full control effect; potency is read from the fitted curve at half-maximal effect.

How did N#Cc1cccc(NC(=O)CSc2ccc3c4c(cccc24)C(=O)c2ccccc2-3)c1 do in these assays?
IMPase Li inh: inconclusive; HPGD inh: -29.0%; ALDH1A1 inh: 17.8µM*; KinaseGlo FLuc: -1.2%; LMNA splice mod: 12.4%

How did COc1ccc(Cl)cc1NC(=O)Cn1c(=O)n2nc(C)nc2c2ccccc21 do in these assays?
IMPase Li inh: 18.4%[38.3 µM]; HPGD inh: -20.9%; ALDH1A1 inh: 7.94µM*; KinaseGlo FLuc: 0.6%; LMNA splice mod: -9.3%

How did CC(Sc1nnc(Nc2ccccc2)s1)C(=O)NC1CCCc2ccccc21 (centres undefined) do in these assays?
IMPase Li inh: 13.2%; HPGD inh: -25.8%; ALDH1A1 inh: 31.6µM*; KinaseGlo FLuc: 3.0%; LMNA splice mod: inconclusive

Results for CCOC(=O)c1sc2nc(C3CC3)cc(-c3ccc(F)cc3)c2c1N ?
IMPase Li inh: 11.2µM*; HPGD inh: inconclusive; ALDH1A1 inh: inactive; KinaseGlo FLuc: -0.2%; LMNA splice mod: inconclusive

What do the screens show for `COc1cccc(-c2nnc(NC(=O)c3ccc(Cl)s3)o2)c1`?
IMPase Li inh: 18.1%; HPGD inh: inconclusive; ALDH1A1 inh: 3.6%; KinaseGlo FLuc: 2.0%; LMNA splice mod: inconclusive

How did CCOCC(=O)Nc1nc2ccc(OCC)cc2s1 do in these assays?
IMPase Li inh: 28.2%[38.3 µM]; HPGD inh: -5.1%; ALDH1A1 inh: 15.8µM*; KinaseGlo FLuc: -21.4%; LMNA splice mod: -4.4%

Results for Cc1oc(-c2cccc(Br)c2)nc1CSc1nc2ncccc2[nH]1 ?
LMNA splice mod: 22.0%[46 µM]

How did COC(=O)NC(CCc1ccccc1)C(C(=O)OC)C(=O)OC (centres undefined) do in these assays?
IMPase Li inh: 22.2%; HPGD inh: -8.3%; ALDH1A1 inh: 7.0%; KinaseGlo FLuc: -6.1%

What do the screens show for `CCCCNC(=O)CSc1nc(N)c(C(=O)Nc2ccc(OC)cc2)s1`?
ALDH1A1 inh: -1.0%

What do the screens show for `O=C1CN(C(=O)COc2ccc(F)cc2Br)c2ccccc2N1`?
IMPase Li inh: 12.0%; ALDH1A1 inh: inconclusive; KinaseGlo FLuc: -2.2%

How did O=C(N(c1ccccc1)c1ccccc1)N(c1ccccc1)c1ccccc1 do in these assays?
ALDH1A1 inh: -12.7%

What do the screens show for `COc1ccccc1NC(=O)CS(=O)(=O)c1cn(CC(=O)N2CCOCC2)c2ccccc12`?
IMPase Li inh: -4.5%; ALDH1A1 inh: inconclusive; KinaseGlo FLuc: 0.8%; LMNA splice mod: 10.1%[9.22 µM]

How did CCS(=O)(=O)c1ccc2oc(SCC(=O)NC3CCCC(C)C3C)nc2c1 (centres undefined) do in these assays?
IMPase Li inh: 49.4%[38.3 µM]; HPGD inh: 31.6µM*; ALDH1A1 inh: 2.6%; KinaseGlo FLuc: 0.3%; LMNA splice mod: -19.5%

How did CCOC(=O)C(=O)N1CCC(C(=O)OCC)CC1 do in these assays?
ALDH1A1 inh: -0.9%

What do the screens show for `CCOc1cc(CNC(=O)c2ccc3nc(CCc4ccccc4)oc3c2)ccc1OC`?
LMNA splice mod: -13.2%[46 µM]

How did c1coc(-c2nn3c(-c4ccco4)nnc3s2)c1 do in these assays?
IMPase Li inh: -17.4%[38.3 µM]; HPGD inh: -26.0%; ALDH1A1 inh: 20µM*; KinaseGlo FLuc: -1.3%; LMNA splice mod: -0.8%

What do the screens show for `CCOc1ccc(-n2c(=O)c3sccc3n(Cc3cccc([N+](=O)[O-])c3)c2=O)cc1`?
IMPase Li inh: 4.8%; ALDH1A1 inh: 4.4%; KinaseGlo FLuc: 5.3%; LMNA splice mod: inconclusive

What do the screens show for `CCOC(=O)c1sc(N)c(C(=O)Nc2ccc(C)cc2C)c1C`?
HPGD inh: 3.98µM*; ALDH1A1 inh: 10µM*; KinaseGlo FLuc: -0.7%

Results for CCC(Sc1nc(N)cc(=O)[nH]1)C(=O)Nc1cc(C)on1 (centres undefined) ?
IMPase Li inh: 4.9%; ALDH1A1 inh: 8.9%; KinaseGlo FLuc: -1.6%; LMNA splice mod: inconclusive
